From PubChem BioAssay (Tox21)
Where “and” joins values, the source holds several entries; their conditions need not be identical. Equal entries are not always repeated. Inconclusive results are not listed. Calls of active or inactive are those of the source. Unless noted, the call rests on the fitted dose curve; in most records, active means well fitted curve in the direction sought with a large enough effect in the repeat runs; inconclusive means weak or mixed curves; inactive means no such curve, though single readings can be large; an effect the other way counts as inactive or inconclusive.

What was measured:
[1] = qHTS assay to identify small molecule antagonists of the peroxisome proliferator-activated receptor delta (PPARd) signaling pathway - cell viability counter screen (AID 743213); further: nearly all actives have a fitted effect of over 50% in size; further: potency means the concentration at half of the fitted maximal effect
Summary of the method: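 Viability counter-screen, qHTS format: PPARd-bla HEK293H, L165041 300 nM final, 17 h compound exposure at 37 C, CellTiter-Glo luminescence after 30 min RT.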

[2] = qHTS assay to identify small molecule agonists of the farnesoid-X-receptor (FXR) signaling pathway - cell viability counter screen (AID 743218); further: nearly all actives have a fitted effect of over 45% in size; further: potency means the concentration at half of the fitted maximal effect
Summary of the method: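 Readout: CellTiter-Glo luminescence, 30 min RT, multiplexed after the FXR-bla FRET reading. HEK 293T FXR-UAS-bla cells received compound 5 h post-plating and were incubated 16 h at 37 C.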

[3] = qHTS assay to identify small molecule antagonists of the farnesoid-X-receptor (FXR) signaling pathway - cell viability counter screen (AID 743221; active means well fitted cell-killing curve with a large enough effect in the repeat runs, not every such curve was filed as active; further: nearly all actives have a fitted effect of over 50% in size; further: potency means the concentration at half of the fitted maximal effect)
Summary of the method: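 In GeneBLAzer FXR-UAS-bla HEK 293T cells stimulated with 50 uM chenodeoxycholic acid (final), compounds acted for 16 h at 37 C. Viability was assessed afterwards by CellTiter-Glo luminescence.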

[4] = qHTS assay to identify small molecule agonists of the vitamin D receptor (VDR) signaling pathway - cell viability counter screen (AID 743224); further: nearly all actives have a fitted effect of over 50% in size; further: potency means the concentration at half of the fitted maximal effect
Summary of the method: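 In parallel with the bla FRET readout, cytotoxicity toward VDR-bla cells after 16 h compound exposure was assessed by CellTiter-Glo, with luminescence recorded after a 30 min room-temperature incubation.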

[5] = qHTS assay to identify small molecule antagonists of the vitamin D receptor (VDR) signaling pathway - cell viability counter screen (AID 743225); further: nearly all actives have a fitted effect of over 50% in size; further: potency means the concentration at half of the fitted maximal effect
Summary of the method: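 Luminescent cell viability (CellTiter-Glo) in VDR-bla HEK 293T cells after 16 h compound exposure at 37C in the presence of 3 nM final 1-alpha,25-dihydroxy vitamin D3.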

[6] = qHTS assay to identify small molecule agonists of the NFkB signaling pathway - cell viability counter screen (AID 1159515; calls by dose curve; further: nearly all actives have a fitted effect of over 55% in size; further: potency means the concentration at half of the fitted maximal effect)
Summary of the method: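 Plate 2,000 NFkB-bla ME-180 cells/well; incubate overnight. Add compounds, 5 hr at 37 C. Add FRET substrate, 1.5 hr RT. Add CellTiter-Glo, 30 min RT; read luminescence.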

[7] = qHTS assay to identify small molecule agonists of the endoplasmic reticulum stress response signaling pathway - cell viability counter screen (AID 1159517; calls by dose curve; further: nearly all actives have a fitted effect of over 50% in size; further: potency means the concentration at half of the fitted maximal effect)
Summary of the method: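 After overnight attachment, ESRE-bla HeLa cells were treated with Tox21 library compounds for 5 hr. CellTiter-Glo luminescence, read 30 min post-addition at room temperature, reported viability.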

[8] = qHTS assay to identify small molecule antagonists of the retinoid-related orphan receptor gamma (ROR-gamma) signaling pathway - cell viability counter screen (AID 1159520); further: nearly all actives have a fitted effect of over 50% in size; further: potency means the concentration at half of the fitted maximal effect
Summary of the method: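 Cytotoxicity was read from cellular ATP (CellTiter-Glo luminescence) after 16 hr at 37 C with 1 uM doxycycline induction. The inducer was added 2 hr after compound transfer to Tet-on ROR gamma CHO cells.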

[9] = qHTS assay to identify small molecule agonists of the AP-1 signaling pathway - cell viability counter screen (AID 1159525; calls by dose curve; further: nearly all actives have a fitted effect of over 55% in size; further: potency means the concentration at half of the fitted maximal effect)
Summary of the method: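 Intracellular ATP by Cell Titer Glo luminescence (30 min, RT) in the same ME-180 AP-1-bla wells after the 5 h compound exposure at 37 °C. Normalised to tetra n-octyl ammonium bromide and DMSO controls.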

[10] = biological target: Retinoic acid receptor RXR-alpha (Homo sapiens) (UniProt P19793); assay: qHTS assay to identify small molecule agonists of the RXR signaling pathway (AID 1159527; calls by dose curve; further: nearly all actives have a fitted effect of over 35% in size)
Summary of the method: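 Beta-lactamase reporter assay, agonist format. Engineered HEK 293T line, charcoal-stripped FBS at 2%, overnight (16 hr) exposure, fluorescence at 460 and 530 nm after 405 nm excitation.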

[11] = qHTS assay to identify small molecule agonists of the RXR signaling pathway - cell viability counter screen (AID 1159529); further: nearly all actives have a fitted effect of over 50% in size; further: potency means the concentration at half of the fitted maximal effect
Summary of the method: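 Same-well viability check after the LiveBLAzer FRET read: CellTiter-Glo added, luminescence measured after 30 min at room temperature. Reporter HEK 293T cells had been treated with compounds for 16 hr following a 5 hr preincubation.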

[12] = biological target: Peroxisome proliferator-activated receptor delta (Homo sapiens) (UniProt Q03181); assay: qHTS assay to identify small molecule agonists of the peroxisome proliferator-activated receptor delta (PPARd) signaling pathway (AID 743212; calls by dose curve;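 further: HEK293H cells with PPARd UAS beta-lactamase reporter GeneBLAzer system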; further: potency means the concentration at half of the fitted maximal effect)
Summary of the method: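 Steps: seed PPARd-bla HEK293H cells; incubate 5 h, 37 C, 5% CO2; add compounds in DMSO; incubate, 37 C; add LiveBLAzer B/G FRET substrate; hold 2 h at room temperature; measure fluorescence.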

[13] = biological target: Peroxisome proliferator-activated receptor delta (Homo sapiens) (UniProt Q03181); assay: qHTS assay to identify small molecule antagonists of the peroxisome proliferator-activated receptor delta (PPARd) signaling pathway (AID 743215; active means well fitted inhibition curve with a large enough effect in the signal ratio in the repeat runs, not every such curve was filed as active; the % refers to the signal ratio;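 further: cells stimulated with agonist L165041 at 300 nM final during compound exposure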; further: potency means the concentration at half of the fitted maximal effect)
Summary of the method: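 Fluorescence from cleaved LiveBLAzer B/G FRET substrate (2 h, room temperature) reports PPARd-driven beta-lactamase in HEK293H UAS-bla cells. Cells had been treated 17 h at 37 C with compound plus 300 nM final L165041.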

[14] = biological target: Bile acid receptor (Homo sapiens) (UniProt Q96RI1); assay: qHTS assay to identify small molecule antagonists of the farnesoid-X-receptor (FXR) signaling pathway (AID 743217; active means well fitted inhibition curve with a large enough effect in the signal ratio in the repeat runs, not every such curve was filed as active; the % refers to the signal ratio; further: potency means the concentration at half of the fitted maximal effect)
Summary of the method: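 FRET fluorescence after 2 h room-temperature LiveBLAzer loading gives the readout. Prior step: FXR-bla HEK 293T cells, seeded and incubated 5 h, received test compounds plus 50 uM final CDCA for 16 h at 37 °C.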

[15] = qHTS assay to identify small molecule agonists of the AP-1 signaling pathway (AID 1159526; calls by dose curve)
[16] = biological target: Nuclear receptor ROR-gamma (Homo sapiens) (UniProt P51449); assay: qHTS assay to identify small molecule antagonists of the retinoid-related orphan receptor gamma (ROR-gamma) signaling pathway (AID 1159521; further: nearly all actives have a fitted effect of over 50% in size; further: potency means the concentration at half of the fitted maximal effect)
Summary of the method: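 CHO cells expressing RORγ under a TET-on promoter, luciferase under RORE control. Dox 1 uM final, 16 h; compounds added 2 h prior. Luminescence decrease measured.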

[17] = biological target: Bile acid receptor (Homo sapiens) (UniProt Q96RI1); assay: qHTS assay to identify small molecule agonists of the farnesoid-X-receptor (FXR) signaling pathway (AID 743220; active means well fitted activation curve with a large enough effect in the signal ratio in the repeat runs, not every such curve was filed as active; the % refers to the signal ratio)
Summary of the method: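 FXR-UAS-bla HEK 293T cells carrying a UAS-driven beta-lactamase reporter were plated for 5 h at 37C/5% CO2, then exposed to DMSO-dissolved Tox21 10K compounds for 16 h at 37C. A LiveBLAzer B/G FRET substrate was loaded for 2 h at room temperature before fluorescence reading.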

[18] = biological target: Vitamin D3 receptor (Homo sapiens) (UniProt P11473); assay: qHTS assay to identify small molecule agonists of the vitamin D receptor (VDR) signaling pathway (AID 743222; calls by dose curve)
Summary of the method: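 Following 4 h attachment at 37C, VDR-bla cells (2,000 per well) received DMSO-dissolved compounds or controls. After 16 h incubation, LiveBLAzer B/G FRET substrate was added and fluorescence read 2 h later at room temperature.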

Measured: Potency

Peroxisome proliferator-activated receptor delta (Homo sapiens), sequence (Q03181 whole entry, looked up): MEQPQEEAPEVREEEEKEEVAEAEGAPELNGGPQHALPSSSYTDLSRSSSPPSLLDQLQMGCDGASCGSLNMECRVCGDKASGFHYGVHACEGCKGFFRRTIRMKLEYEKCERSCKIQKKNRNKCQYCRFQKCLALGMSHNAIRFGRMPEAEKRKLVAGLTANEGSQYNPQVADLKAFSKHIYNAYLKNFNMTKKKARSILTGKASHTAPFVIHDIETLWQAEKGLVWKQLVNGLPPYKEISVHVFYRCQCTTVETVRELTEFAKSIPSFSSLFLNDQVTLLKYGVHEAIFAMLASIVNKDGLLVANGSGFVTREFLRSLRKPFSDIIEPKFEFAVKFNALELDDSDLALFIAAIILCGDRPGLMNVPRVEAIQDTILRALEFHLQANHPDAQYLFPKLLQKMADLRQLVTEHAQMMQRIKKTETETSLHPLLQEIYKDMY
Bile acid receptor (Homo sapiens), sequence (Q96RI1 whole entry, looked up): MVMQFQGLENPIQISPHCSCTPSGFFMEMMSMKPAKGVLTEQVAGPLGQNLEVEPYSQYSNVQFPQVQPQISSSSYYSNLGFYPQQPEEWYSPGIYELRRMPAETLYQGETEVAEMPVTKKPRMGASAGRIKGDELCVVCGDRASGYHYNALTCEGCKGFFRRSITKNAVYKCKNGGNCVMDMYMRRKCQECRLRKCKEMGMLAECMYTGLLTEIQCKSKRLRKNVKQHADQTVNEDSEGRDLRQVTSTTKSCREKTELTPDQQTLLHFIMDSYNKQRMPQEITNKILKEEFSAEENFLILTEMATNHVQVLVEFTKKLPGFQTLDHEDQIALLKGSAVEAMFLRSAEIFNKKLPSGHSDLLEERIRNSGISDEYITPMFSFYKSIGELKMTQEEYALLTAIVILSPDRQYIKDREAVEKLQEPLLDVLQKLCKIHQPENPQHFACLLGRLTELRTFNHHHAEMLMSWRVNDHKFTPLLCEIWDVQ
Vitamin D3 receptor (Homo sapiens), sequence (P11473 whole entry, looked up): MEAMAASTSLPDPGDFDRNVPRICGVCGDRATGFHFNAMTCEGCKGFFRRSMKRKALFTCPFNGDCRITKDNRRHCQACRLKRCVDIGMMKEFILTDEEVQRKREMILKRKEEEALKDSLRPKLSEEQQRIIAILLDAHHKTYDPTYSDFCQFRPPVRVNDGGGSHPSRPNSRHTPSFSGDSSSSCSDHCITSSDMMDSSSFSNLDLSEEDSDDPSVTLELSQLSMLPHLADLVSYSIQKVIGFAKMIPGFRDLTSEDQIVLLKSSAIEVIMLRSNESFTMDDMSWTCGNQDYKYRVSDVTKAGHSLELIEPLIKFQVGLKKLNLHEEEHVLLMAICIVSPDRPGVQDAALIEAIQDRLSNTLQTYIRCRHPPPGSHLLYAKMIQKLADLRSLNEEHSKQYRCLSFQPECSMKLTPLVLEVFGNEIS
Retinoic acid receptor RXR-alpha (Homo sapiens), sequence (P19793 whole entry, looked up): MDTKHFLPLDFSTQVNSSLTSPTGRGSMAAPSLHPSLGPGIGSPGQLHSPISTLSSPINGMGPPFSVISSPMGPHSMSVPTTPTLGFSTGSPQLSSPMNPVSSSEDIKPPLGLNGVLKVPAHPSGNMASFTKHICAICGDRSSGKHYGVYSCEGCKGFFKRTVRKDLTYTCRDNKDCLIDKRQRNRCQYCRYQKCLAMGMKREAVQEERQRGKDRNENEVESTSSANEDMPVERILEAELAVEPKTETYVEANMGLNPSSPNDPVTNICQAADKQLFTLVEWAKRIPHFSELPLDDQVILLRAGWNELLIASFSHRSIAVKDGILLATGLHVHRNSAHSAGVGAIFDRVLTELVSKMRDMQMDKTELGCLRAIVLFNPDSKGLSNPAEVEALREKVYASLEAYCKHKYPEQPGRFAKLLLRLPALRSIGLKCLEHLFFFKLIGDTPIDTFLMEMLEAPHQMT

c1ccc2c(c1)[nH]c1cnccc12
not listed: [12] | [13] | [14] | [15] | [16] | [17] | [18]
inactive: all other assays above

CCCCCCCCCCCCCCC(Br)C(=O)O (centres undefined)
active: [12] 13.8 µM | [6] 54.9 µM | [7] 38.9 µM
inactive: [13] | [14] | [8] | [9] | [15] | [10]

CCCCCCCCc1ccc(O)cc1
active: [6] 49.3 µM | [7] 49.3 µM | [8] 61.5 µM | [9] 22 µM
inactive: [16]

CC1CCC(C(C)C)C(OC(=O)c2ccccc2N)C1 (centres undefined)
inactive: [17]
active: [5] 38.4 µM | [6] 34.2 µM | [7] 43 µM | [8] 53.7 µM | [11] 17.1 µM

Oc1c(Cl)c(Cl)cc(Cl)c1Cl
active: [16] 23.7 µM | [11] 7.55 µM
inactive: [13] | [6] | [7] | [9] | [15]

CC1(C)C(/C=C(\Cl)C(F)(F)F)C1C(=O)OC(C#N)c1cccc(Oc2ccccc2)c1 (centres undefined)
active: [14] 17.7 µM
not listed: [5] | [10] | [16] | [18]
inactive: all other assays above

c1ccc2cc3c(cc2c1)-c1cccc2cccc-3c12
inactive: [1] | [2] | [3] | [5] | [6] | [7] | [8] | [11]

CC(C)OC(=S)S
inactive: [12] | [1] | [14] | [3] | [5] | [6] | [7] | [9]
active: [16] 15.4 µM

CC(=O)[O-].CC(=O)[O-].[Hg+2]
active: [1] 3.47 µM | [2] 1.1 µM | [3] 3.09 µM | [4] 1.74 µM | [5] 3.09 µM | [6] 0.871 µM | [7] 0.776 µM | [8] 1.22 µM | [9] 3.89 µM | [11] 2.75 µM

Nc1ccccc1C(=O)OC/C=C/c1ccccc1
active: [5] 49.1 µM
inactive: [12] | [1] | [13] | [3] | [6] | [7] | [8] | [16]

CN(C)C(=S)S
inactive: [5] | [7]
active: [1] 5.45 µM and 7.76 µM | [2] 0.386 µM | [3] 612 nM and 4.36 µM | [4] 50 µM and 1.09 µM and 9.77 µM | [6] 15.5 µM | [8] 6.11 µM | [9] 38.9 µM | [11] 1.22 µM and 43.6 µM

CC1(C)[C@H](C(=O)O[C@H](C#N)c2cccc(Oc3ccccc3)c2)[C@@H]1/C=C(\Cl)C(F)(F)F
inactive: [12] | [17] | [6] | [7] | [8] | [9] | [15] | [11]

CCCCOCN(C(=O)CCl)c1c(CC)cccc1CC
inactive: [14] | [2] | [5] | [6] | [7] | [8]
active: [4] 49 µM

COC(=O)N(C(=O)N1CO[C@@]2(C(=O)OC)Cc3cc(Cl)ccc3C2=N1)c1ccc(OC(F)(F)F)cc1
inactive: [2] | [3] | [4] | [6] | [7] | [8] | [9] | [11]

CCC[CH2][Sn]([CH2]CCC)([CH2]CCC)[O]C(=O)c1ccccc1
active: [1] 1.38 µM | [3] 2.45 µM | [4] 0.692 µM | [5] 1.95 µM | [6] 0.436 µM | [7] 4.9 µM | [8] 0.686 µM | [11] 1.23 µM

O=[N+]([O-])c1cc(C(F)(F)F)c(Cl)c([N+](=O)[O-])c1Cl
active: [1] 7.76 µM | [2] 7.76 µM | [3] 38.9 µM | [4] 12.3 µM | [5] 21.9 µM | [6] 54.9 µM | [7] 12.3 µM | [8] 27.3 µM | [16] 6.11 µM | [11] 17.4 µM

CCCN(CCC)c1c([N+](=O)[O-])cc(S(N)(=O)=O)cc1[N+](=O)[O-]
active: [1] 37 µM | [13] 58.6 µM | [14] 58.6 µM | [3] 52.2 µM | [4] 52.2 µM | [5] 11.7 µM | [6] 52.2 µM | [7] 52.2 µM | [8] 54.5 µM | [11] 43.6 µM

COP(=S)(OC)Oc1cc(Cl)c(Br)cc1Cl
inactive: [12] | [1] | [17] | [18] | [5] | [6] | [7] | [9] | [15]

CN(C)C1CSSSC1
not listed: [2] | [8] | [10] | [13] | [14] | [16] | [17]
inactive: all other assays above
